According to PubChem BioAssay (NCI):
About 83,000 compounds went through this panel and 20% of them were active in at least one assay; those are over-represented in the sample as a whole.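 Interpretation: 100, growth as untreated; towards 0, rising growth inhibition; 0, no net growth; 0 to -100, cell death. Compounds scoring below 10 were considered active.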 Calls of active or inactive are those of the source.

Tests used:
Assay in all cases: NCI-60 one-dose screen, 48 h (100 = growth as untreated, 0 = no growth, -100 = all killed)
[1] = test system: NCI-H460 lung; conditions: 10 µM unless noted
[2] = test system: MALME-3M melanoma; conditions: 10 µM unless noted
[3] = test system: RXF 393 renal; conditions: 10 µM unless noted
[4] = test system: M14 melanoma; conditions: 10 µM unless noted
[5] = test system: HCT-15 colon; conditions: 10 µM
[6] = test system: SNB-75 CNS; conditions: 10 µM unless noted
[7] = test system: SNB-19 CNS; conditions: 10 µM unless noted
[8] = test system: SK-MEL-5 melanoma; conditions: 10 µM unless noted
[9] = test system: ACHN renal; conditions: 10 µM unless noted
[10] = test system: SR leukemia; conditions: 10 µM
[11] = test system: OVCAR-8 ovarian; conditions: 10 µM unless noted
[12] = test system: OVCAR-4 ovarian; conditions: 10 µM unless noted
[13] = test system: IGROV1 ovarian; conditions: 10 µM
[14] = test system: MDA-MB-435 melanoma; conditions: 10 µM unless noted
[15] = test system: SW-620 colon; conditions: 10 µM unless noted
[16] = test system: HCC-2998 colon; conditions: 10 µM unless noted
[17] = test system: COLO 205 colon; conditions: 10 µM
[18] = test system: K-562 leukemia; conditions: 10 µM unless noted
[19] = test system: OVCAR-3 ovarian; conditions: 10 µM unless noted
[20] = test system: BT-549 breast; conditions: 10 µM

Measured: growth

O=C1NC(=S)NC(=O)C1=Cc1ccccc1
inactive: [1] 104% | [2] 132% | [3] 115% | [4] 108% | [5] 99.5% | [6] 85.7% | [7] 107% | [8] 98.7% | [9] 100% | [10] 121% | [11] 110% | [12] 114% | [13] 119% | [14] 124% | [15] 96% | [16] 106%

Oc1ccccc1OB(Oc1ccccc1O)N(CCCl)CCCl
inactive: [1] 68.3% | [17] 98.4% | [18] 96.2% | [2] 89.9% | [3] 94.9% | [5] 75.7% | [6] 92.8% | [7] 87.2% | [8] 89.9% | [9] 86.1% | [10] 36.5% | [11] 77.2% | [12] 96.8% | [13] 52.4% | [19] 73.8% | [20] 49.4% | [14] 87.4% | [15] 82.9% | [16] 98.4%

CCC[CH2][Sn]([CH2]CCC)([CH2]CCC)[O]C(=O)CC
active: [1] -84.1% | [17] -86.7% | [18] -30.2% | [2] -75.8% | [4] -91.4% | [5] -72.9% | [7] -75.6% | [9] -96.7% | [10] 7.87% | [11] -70.4% | [12] -99.4% | [13] -80.2% | [20] -98.5% | [14] -89.3% | [15] -84.8% | [16] -94.5%

O=C1NC(=O)C(O)(C2(O)C(=O)NC(=O)NC2=O)C(=O)N1
active: [16] -55.7%
inactive: [1] 100% | [17] 79.9% | [18] 87.9% | [2] 57.9% | [4] 105% | [5] 107% | [6] 94% | [8] 86.7% | [9] 104% | [10] 95.1% | [11] 109% | [12] 108% | [19] 115% | [14] 108% | [15] 96.4%
